B2AR arrestin – recruits beta-arrestin to the human beta2-adrenergic receptor; 330,000 compounds, 0.02% hits; Potency, µM (top dose mostly 46.1 µM), inactives show at the top dose activation, hits mostly activators; AID 492947; beta-arrestin recruitment to beta2AR, cell-based reporter; P07550;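 also: 0% = DMSO controls and full agonism = EC100 isoproterenol or metaproterenol; nearly all actives have a fitted effect of over 65% in size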
NPSR antagonist – neuropeptide S receptor (human) antagonism, cAMP. CHO-NPSR cells, cAMP TR-FRET, antagonist mode. Potency, µM (titrated, usually from 38.3 µM), without a hit: at the highest dose activity change, negative = inhibition, hits mostly inhibitors. 220,000 compounds, 1% hits. AID 1461; also: nearly all actives have a fitted effect of over 50% in size
Target sequence (Q6W5P4 whole entry, looked up): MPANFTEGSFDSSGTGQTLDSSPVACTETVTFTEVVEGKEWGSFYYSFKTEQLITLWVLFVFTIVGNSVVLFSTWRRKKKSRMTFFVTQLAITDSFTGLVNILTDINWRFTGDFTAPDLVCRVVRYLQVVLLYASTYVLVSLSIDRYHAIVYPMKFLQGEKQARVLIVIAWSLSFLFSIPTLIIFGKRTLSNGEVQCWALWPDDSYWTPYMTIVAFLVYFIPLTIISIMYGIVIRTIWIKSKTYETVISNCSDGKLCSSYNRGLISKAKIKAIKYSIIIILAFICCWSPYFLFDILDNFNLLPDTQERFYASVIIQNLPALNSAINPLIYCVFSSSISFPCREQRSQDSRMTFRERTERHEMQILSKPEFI
VP16 counter – inhibits Gal4-VP16 luciferase reporter, ROR gamma counter-screen | Drosophila S2 Gal4-VP16 UAS-luciferase, luminescence, 20 h | Potency, µM (doses to about 53.6 µM), without a hit: top-dose activity, negative = inhibition, hits mostly inhibitors | 310,000 compounds, 3.5% hits;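 also: Gal4-VP16 expression switched on by copper sulfate through the metallothionein promoter; nearly all actives have a fitted effect of over 50% in size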
RORg inh – inhibitors of mouse ROR gamma transcriptional activity. Potency, µM (highest dose often 53.6 µM), without a hit: at the highest dose activity change, negative = inhibition, usual class: inhibitors. 310,000 compounds, 5.4% hits. Drosophila S2 Gal4-RORgamma UAS-luciferase reporter, 20 h; also: nearly all actives have a fitted effect of over 60% in size
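Using a luciferase readout, inhibitors were identified by reduced reporter activity in Drosophila cells coexpressing a copper-inducible Gal4–ROR gamma fusion and UAS-driven Photinus luciferase, incubated 20 hr after 700 uM copper sulfate.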
Starred values were filed as active, the others as inactive; ? = inconclusive; nt = no result shown; [ ] = another dose, or the depositor's remark. Rows were chosen to be rich in hits. Some 5.7% of all compounds tested hit in one or more screens of this group. Calls follow the shape of the dose curve; as a rule, active = well fitted curve in the direction sought with a large enough effect; inconclusive = small, poorly fitted or top-dose-only effect, or another doubt; inactive = no such curve, though single readings can be large; an effect the other way counts as inactive or inconclusive. Unless noted, % is scaled to controls: 0 for no effect and ±100 for the full control effect; potency is read from the fitted curve at half-maximal effect.

SMILES | B2AR arrestin | NPSR antagonist | VP16 counter | RORg inh
O=C(CCN1CCN(c2ccccc2)CC1)N/N=C/c1ccc([N+](=O)[O-])o1 | 0% | 5% | -20% | 18µM*
COc1cccc(N2CCN(C(=S)NCCc3ccccc3)CC2)c1 | 0% | 7%[46.1 µM] | ? | 25µM*
O=C(N/N=C/c1ccccc1O)c1cccc(C(F)(F)F)c1 | 0% | 4% | 2µM* | 1µM*
O=C(N[C@@H](Cc1ccccc1)C(=O)OCc1ccccc1)c1nc[nH]c1C(=O)N1CCN(c2ccccc2)CC1 | 0% | -8% | ? | 10µM*
COC(=O)COc1ccc(S(=O)(=O)Nc2cc(OC)ccc2OC)cc1 | 0% | -6%[46.1 µM] | 25µM* | 5µM*
CCc1nnc(N/N=C/c2ccccc2F)n1N | 0% | 17% | -2% | 11µM*
Cc1ccc(/C=C/C(=O)O)cc1S(=O)(=O)N1CCCCC1 | 0% | -5% | 2% | 13%
CC12CCC(=O)N1C(C(=O)NCc1ccc(Cl)cc1Cl)CS2 (stereo not drawn) | 0% | nt | nt | nt
CC(C)N1CCc2c(sc(NC(=O)c3ccc4ccccc4c3)c2C(N)=O)C1 | 0% | nt | ? | ?
Cc1ccc(-n2[nH]c(C)c(/C=N/c3ccccn3)c2=O)cc1 | -1% | 5%[46.1 µM] | 0% | -8%
Cc1cc(Cl)ccc1OCC(=O)N1C(C)CCCC1C (stereo not drawn) | 0% | 10%[46.1 µM] | ? | -34%
CN(C)CCCN(C(=O)c1ccc2c(c1)OCCO2)c1nc2ccc(Cl)cc2s1 | 0% | nt | ? | -6%
C/C(CC(=O)Nc1ccc(Cl)cc1Cl)=N\NC(=O)c1ccncc1 | 0% | 2% | 18µM* | ?
O=C(COC(=O)Cn1cnc2ccccc21)Nc1cc(S(=O)(=O)N2CCOCC2)ccc1Cl | 0% | 4% | 0% | 54%
CS(=O)(=O)N(CC(=O)NCc1ccncc1)Cc1ccc(Cl)cc1 | 0% | 0%[46.1 µM] | -2% | 15%
CCCCCCC#Cc1cc(OC)c(OC)cc1C(N1CC(C)c2ccccc21)N1CC(C)c2ccccc21 (stereo not drawn) | nt | nt | -11%[10 µM] | 9%[10 µM]
Cc1cc(NC(=O)c2cccc(COc3ccc(Br)cc3)c2)no1 | 0% | -4% | ? | 7.1µM*
CC(=O)c1cccc(NC(=S)NC(=O)C(C)C)c1 | -1% | -11%[46.1 µM] | -1% | 13µM*
COc1ccc(-c2nnc3n2N=C(c2c(OC)cccc2OC)CS3)c(OC)c1 | nt | nt | 7% | -1%
CCOC(=O)N1CCN(C(=O)CCCCCn2c(=S)[nH]c3ccsc3c2=O)CC1 | -1% | -10% | ? | 11µM*
CC(=O)NCCCC[C@H](NC(=O)OC(C)(C)C)C(=O)Nc1ccc2c(C(F)(F)F)cc(=O)oc2c1 | nt | nt | -2% | 2%
CCCOc1cccc(C(=O)NC(=S)Nc2cccc(C(F)(F)F)c2)c1 | -1% | ? | ? | 10µM*
O=C(N/N=C/c1ccc([N+](=O)[O-])o1)c1ccc2c(c1)OCO2 | 0% | nt | 10µM* | 4.5µM*
c1ccc(-c2c[nH]c3[n+]2CCCCC3)cc1 | 0% | -3%[46.1 µM] | ? | 22µM*
O=C(NC(=S)N1CCN(c2ccccc2)CC1)c1ccccc1 | 0% | nt | 1.1µM* | 1.4µM*
SMILES | B2AR arrestin | NPSR antagonist | VP16 counter | RORg inh
CCCNC(=O)C(=O)N/N=C/c1ccc(OCc2ccccc2)cc1 | 0% | 19% | 15% | 4%
Cc1ccc(C(=O)OCC(=O)NNC(=O)c2ccc([N+](=O)[O-])cc2)o1 | 0% | nt | nt | nt
C/C(=N/NC(=O)c1cc(-c2cccc([N+](=O)[O-])c2)n[nH]1)c1cccc(O)c1 | 0% | 6%[7.67 µM] | -8% | 0%
N/C(=N\OC(=O)c1ccc(Br)o1)c1ccccn1 | 0% | 13% | -2% | 11µM*
Cc1ccc(NC(=O)CCC(=O)NNC(=S)Nc2ccc(F)cc2F)cc1C | 0% | nt | -16% | -31%
COc1ccc(C(=O)COC(=O)c2ccc(OC)c(OC)c2)cc1OC | 0% | -17%[46.1 µM] | 2% | -12%
CC(=O)NCCNc1ncncc1-c1ccc(N(C)C)cc1 | nt | nt | -19% | ?
O=[N+]([O-])c1ccc(Nc2nc(N/N=C\c3ccc4c(c3)OCO4)nc(N3CCCCC3)n2)cc1 | 0% | ? | ? | 4.5µM*
Cc1ccc2oc3c(c(=O)c2c1)C(c1cccc(O)c1)N(c1ccccn1)C3=O (stereo not drawn) | 0% | 10µM* | ? | ?
S=c1[nH]ncn2c1cc1oc3ccccc3c12 | 0% | 10µM* | -18% | 2.5µM*
O=C(N/N=C/c1ccc([N+](=O)[O-])o1)c1cc(-c2ccc(-c3ccccc3)cc2)nc2ccccc12 | 0% | 22% | 1.1µM* | 0.71µM*
NS(=O)(=O)c1ccc(-c2c(-c3ccccc3)sc3ccccc23)cc1 | 0% | nt | nt | nt
c1ccc(-c2nc3nonc3nc2-c2ccccc2)cc1 | 0% | -2%[46.1 µM] | ? | 11µM*
Cc1cccc(C)c1NC(=O)C[N+](C)(C)C | nt | 7%[46.1 µM] | 3% | -2%
CC(=O)Nc1ccc(C(=O)COC(=O)c2cccs2)c(F)c1 | 1% | nt | nt | nt
O=S(=O)(NCCSc1ccccn1)c1ccc(Br)cc1 | -1% | -7% | 11µM* | 8.9µM*
CC(NC(=S)Nc1ccc(S(=O)(=O)N2CCOCC2)cc1)C1CC2CCC1C2 (stereo not drawn) | -1% | -19% | ? | ?
CCN1C(=O)[C@H]2[C@@H](c3ccc(-c4ccc(C(C)=O)cc4)c(OC)c3)N[C@@](Cc3ccccc3)(C(=O)OC)[C@H]2C1=O | 0% | nt | nt | nt
Cc1noc(C)c1-c1ccc2ncnc(NC(C)c3ccccc3)c2c1 (stereo not drawn) | nt | nt | -11% | -81%
CC(C)(C)c1ccc(-n2ncc3c2CCCC3NC(=O)CCN2CCCCC2=O)cc1 (stereo not drawn) | 0% | nt | ? | ?
CCCCN(CCCC)C(=S)N/N=C/c1c(C)[nH]n(-c2ccccc2)c1=O | 0% | 8%[46.1 µM] | 5µM* | 1.6µM*
O=C(NN=C1c2ccccc2-c2ccccc21)c1ccccc1 | 0% | 2%[46.1 µM] | 0% | -8%
COc1ccccc1C(=O)N1CCN(S(=O)(=O)c2ccccc2)CC1 | 0% | -18%[46.1 µM] | -1% | 11µM*
COc1ccc(N/N=C(\C#N)C(=N)N2CCCCC2)cc1 | 1% | 34% | -16% | -11%
Cc1ccc(/C=C2\SC(=S)N(CCCC(=O)N3CCOCC3)C2=O)cc1 | 0% | nt | ? | 3.2µM*
SMILES | B2AR arrestin | NPSR antagonist | VP16 counter | RORg inh
CCOC(=O)c1cnc(-n2nc(C)cc2C)nc1NCc1ccc2c(c1)OCO2 | 0% | ? | 3.2µM* | 3.5µM*
O=C(Nc1nccs1)c1ccc(S(=O)(=O)NCC2CCCCC2)cc1 | -1% | -10%[46.1 µM] | -3% | 11µM*
CC(=O)OCC(NC(=O)C(Cc1ccccc1)NC(=O)OC(C)(C)C)C1OC(n2cc(C)c(=O)[nH]c2=O)C(OC(C)=O)C1OC(C)=O (stereo not drawn) | nt | nt | -9% | -10%
CCc1ccc(Nc2n[n+](-c3ccccc3)c(/C=C/c3ccccc3)s2)cc1 | -1% | nt | -88% | ?
CC1(CO)COC(c2ccccc2)=N1 (stereo not drawn) | 0% | 27% | 0% | 3%
COc1ccccc1/C=C/C=N/n1c(COc2ccccc2)n[nH]c1=S | -2% | ? | -23% | 3.5µM*
CCC1CCCCN1CC(=O)Nc1cc(C)nn1-c1nc(C)cc(C)n1 (stereo not drawn) | 35µM* | ? | 1.3µM* | 0.4µM*
COc1ccc(C(C(=O)NC2CCCC2)N(Cc2cccnc2)C(=O)Cc2cccs2)c(OC)c1 (stereo not drawn) | 0% | nt | 10% | 10µM*

Assay outcomes deposited in PubChem BioAssay by National Center for Advancing Translational Sciences (NCATS).
